# Compound activity deposited in PubChem BioAssay by The Scripps Research Institute Molecular Screening Center.
# A selection: hits, their analogues and other compounds. The true share with any hit is near 2.6%.
# PKA-R2B activ: activators of human PKA-R2B complex | P22694+P31323 | PKA-R2B holoenzyme dissociation, Cy5-IP20 fluorescence polarization; R2B truncated from residue 108, S112A mutant; 0% DMSO only, 100% 113 µM cGMP | activation, % at 11.4 µM | 0.079% of 340,000 active | AID 504700;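 active = activation above a cutoff set at the mean over all compounds plus 3 SD, cut at about 18% in these data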;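 note: higher means more holoenzyme dissociation and a rise in polarization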
# pPAFAH inh: inhibitors of human plasma PAF acetylhydrolase (pPAFAH); Q13093; inhibition, % at 3.39 µM; 1.5% of 330,000 active; recombinant pPAFAH, FP-rhodamine probe fluorescence polarization;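 active = inhibition above the mean inhibition across the screen plus 3 SD, cut at about 25% in these data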;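 note: inhibitors block binding of the rhodamine activity-based probe so polarization drops; 0% = enzyme with DMSO and 100% = wells lacking pPAFAH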
# PKA-R1A act: activates the PKA-R1A holoenzyme complex; P00514+P68181; PKA-R1A dissociation, Cy5-IP20 fluorescence polarization; scaled: DMSO 0%, 113 µM cGMP 100%; activation, % at 11.4 µM; 0.083% of 340,000 active;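 active = percent activation above the mean of all tested compounds plus 3 SD, cut at about 19% in these data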;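 note: higher means more PKAc released from R1A so a rise in polarization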
# PAFAH1B3 FP inh: blocks human PAF acetylhydrolase 1B catalytic subunit 3; Q15102; recombinant PAFAH1B3, FP-rhodamine probe, fluorescence polarization; inhibition, % at 3.39 µM; 0.28% of 340,000 active; AID 492972;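 active = inhibition above the screen-wide average of all tested compounds plus 3 SD, cut at about 25% in these data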;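 note: 0% = enzyme with DMSO only and 100% = wells lacking PAFAH1B3 protein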
# Target sequence (Q15102 whole entry, looked up): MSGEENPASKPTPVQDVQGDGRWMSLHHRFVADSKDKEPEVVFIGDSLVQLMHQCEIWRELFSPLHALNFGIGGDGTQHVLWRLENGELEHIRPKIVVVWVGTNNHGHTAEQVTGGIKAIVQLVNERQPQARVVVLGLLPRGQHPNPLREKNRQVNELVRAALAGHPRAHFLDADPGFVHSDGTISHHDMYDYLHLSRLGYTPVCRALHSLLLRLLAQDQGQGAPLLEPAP
# PAFAH2 inh: inhibitors of human PAFAH2; Q99487; recombinant PAFAH2, FP-rhodamine activity probe, fluorescence polarization; inhibition, % at 3.39 µM; 0.99% of 340,000 active;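 active = inhibition above the mean over all tested compounds plus 3 SD, cut at about 30% in these data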;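 note: inhibitors block probe labeling of enzyme so polarization drops; 0% = enzyme with DMSO and 100% = wells lacking PAFAH2 protein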
# PAFAH1B2 inh: blocks human PAF acetylhydrolase 1b catalytic subunit 2 | recombinant PAFAH1B2, FP-rhodamine activity probe, fluorescence polarization | inhibition, % at 3.39 µM | 1.2% of 340,000 active;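 active = inhibition above the mean of all tested compounds plus 3 SD, cut at about 24% in these data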;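 note: 0% = enzyme with DMSO and 100% = wells lacking PAFAH1B2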
# Target sequence (P68402 whole entry, looked up): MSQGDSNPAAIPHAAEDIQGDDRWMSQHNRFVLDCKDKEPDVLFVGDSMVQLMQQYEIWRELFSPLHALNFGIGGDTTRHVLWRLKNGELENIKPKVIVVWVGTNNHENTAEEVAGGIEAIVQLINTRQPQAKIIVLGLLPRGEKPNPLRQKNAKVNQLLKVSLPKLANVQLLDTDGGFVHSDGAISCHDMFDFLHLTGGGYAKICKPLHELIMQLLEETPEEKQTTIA
# An asterisk follows results filed as active; nt = no result shown; ! = repeats disagree.
SMILES,PKA-R2B activ,pPAFAH inh,PKA-R1A act,PAFAH1B3 FP inh,PAFAH2 inh,PAFAH1B2 inh
C=CC1=CCN(S(=O)C(C)(C)C)[C@H]1CCO (stereo partly drawn),-13.0,nt,2.5,1.4,-0.7,2.2
O=C(CC1SC(=O)N(c2ccccc2)C1=O)Nc1ccc(Cl)cc1 (stereo not drawn),5.8,21.6,-4.3,2.4,-1.4,3.0
Cc1ccc(C)c(NC(=O)COC(=O)c2ccc(S(=O)(=O)N3CCCCC3)cc2)c1,11.2,-5.2,-7.7,4.8,2.5,0.5
O=[N+]([O-])c1ccc(C23CC4CC(CC(O)(C4)C2)C3)cc1,nt,2.6,nt,nt,nt,nt
COc1ccc(CNS(=O)(=O)c2cc(CN3C(=O)c4cccnc4C3=O)ccc2OC)cc1,7.3,7.2,-10.5,1.1,-2.8,5.9
CCN1C(=O)C(=O)N(CC(=O)Nc2cccc(C(F)(F)F)c2)C1=O,2.8,5.7,-9.6,-2.8,-4.4,2.9
CSCCC(NS(=O)(=O)c1c(Cl)cccc1Cl)C(=O)O (stereo not drawn),-4.3,-3.0,2.7,3.3,2.2,-1.9
Oc1ccc(Cc2ccc(Cl)cc2)c(O)c1,-3.4,-4.7,4.3,5.6,0.5,71.6*
CC(C)c1nc2cc(C(=O)N(C)Cc3ccc(F)cc3)ccc2o1,-13.2,-1.7,-6.8,-1.2,1.3,2.5
COc1ccc(/C=C/C(=O)NCCCN2CCOCC2)cc1,-12.0,nt,-12.4,3.3,-8.3,3.4
CN(C)CC(=O)Nc1ccc(Oc2ccc(Cl)cc2)cc1,2.7,25.5*,-1.9,7.3,5.9,3.9
CC(=O)c1c(O)c(C)c(O)c2c1OC1=Cc3c(c(C)nn3C)C(=O)C12C (stereo not drawn),-1.4,nt,-4.5,nt,nt,nt
CCOC(=O)C(C)N1C(=O)S/C(=C\c2ccc(-c3ccccc3C(=O)O)o2)C1=O (stereo not drawn),0.7,28.4*,2.8,0.1,5.2,-5.8
COc1ccc(C=O)c2[nH]c3c(Cl)ncnc3c12,-0.4,nt,-8.5,3.1,6.4,8.9
Cc1ccc(CCNC(=O)C2CC(c3cccc(F)c3)=NO2)cc1 (stereo not drawn),-21.0,-0.9,-15.1,7.0,3.1,27.7*
Cc1ccc(S(=O)(=O)CCC(=O)NCCN2C(=O)S/C(=C/c3ccc(F)cc3)C2=O)cc1,-9.2,5.2,-11.0,4.4,5.5,32.8*
COC(=O)Cc1ccc(NC(=S)NCc2ccccc2Cl)cc1,-4.2,27.7*,-7.1,13.7,0.2,5.4
O=C(N1CCOCC1)N1CCN(S(=O)(=O)c2ccc(Cl)cc2)C1,4.7,-5.5,-2.1,4.4,-1.8,25.6*
Cc1c(C(=O)OCC2CCCO2)[nH]c2c1C(=O)CC(c1ccco1)C2 (stereo not drawn),2.8,25.2*,3.3,1.6,6.2,2.7
CC1(c2ccc3ccccc3c2)CCC(=O)O1 (stereo not drawn),-2.1,nt,8.4,10.5,8.5,5.9
COc1ccc(C(=O)N2CC(=O)Nc3ccc(F)cc3C2c2ccccc2)cc1 (stereo not drawn),-6.9,nt,-3.0,8.3,-1.4,2.1
COc1ccccc1OCC(=O)Nc1ccc(N2CCCCC2)cc1,-9.4,4.2,-0.8,4.9,6.1,1.8
Cc1nn(-c2ccccc2)c(Cl)c1CN(C(=O)CCl)c1ccc(Cl)cc1,-2.1,4.2,-0.3,0.0,2.3,40.9*
O=c1[nH]n2c(=O)c3c([nH]c2c1N=Nc1cccc(Cl)c1)CCC3,-5.1,24.5,-8.4,3.2,15.6,9.5
O=C(COC(=O)c1cc(-c2cccs2)nn1-c1ccccc1)Nc1ccc(F)c([N+](=O)[O-])c1,-2.1,25.4*,-9.4,-15.5,36.0*,-6.4
CCOC(=O)c1c(NC(=O)CSc2nnc(CNc3ccc(OC)cc3)n2C)sc(C)c1C,-9.3,3.5,-3.9,7.8,8.4,25.7*
C=CCn1c(CNS(=O)(=O)c2ccc(Br)cc2)n[nH]c1=S,-7.9,4.1,2.5,7.1,7.7,18.9
